# Records with an inconclusive call do not appear. Active and inactive are the calls of the source. The calls were made as follows: active = hit-call score of the fitted dose curve at least 0.9, where 1 is the maximum; inconclusive = response in the unintended direction; inactive = score below 0.9.
# Assays:
# [1] = TOX21_p53_BLA_p5_viability: Viability Assessment in the Tox21 HCT-116 p53 Agonism Beta-lactamase Assay, Phase 5 (AID 2283600)
# In short: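 Viability is taken from cellular ATP content, measured by luciferase luminescence in the same wells after the beta-lactamase ratio read. Cells are seeded at 4000 per well and exposed to DMSO-dissolved compounds, diluted 217-fold, for 16 h.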
# [2] = molecular target: Cellular tumor antigen p53 (Homo sapiens) (UniProt P04637); assay: TOX21_p53_BLA_p4_ratio: Tox21 HCT-116 p53 Agonism Beta-lactamase Assay, Ratio, Phase 4 (AID 2283601)
# Cellular tumor antigen p53 (Homo sapiens), sequence (P04637 whole entry, looked up): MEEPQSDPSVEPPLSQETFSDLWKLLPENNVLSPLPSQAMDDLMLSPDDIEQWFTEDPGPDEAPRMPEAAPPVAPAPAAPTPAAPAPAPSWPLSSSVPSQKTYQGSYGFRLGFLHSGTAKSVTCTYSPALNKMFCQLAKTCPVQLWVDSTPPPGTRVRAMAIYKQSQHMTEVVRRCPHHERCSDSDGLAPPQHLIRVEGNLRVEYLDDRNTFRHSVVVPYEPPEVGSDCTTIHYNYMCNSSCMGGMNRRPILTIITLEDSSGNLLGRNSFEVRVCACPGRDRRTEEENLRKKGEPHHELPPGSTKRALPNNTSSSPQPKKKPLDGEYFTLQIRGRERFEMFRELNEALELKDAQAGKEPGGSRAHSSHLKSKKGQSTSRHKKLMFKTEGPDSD
# In short: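 HCT-116 p53 beta-lactamase reporter cells (4000/well) preincubated 5 h, then compound (217-fold dilution of DMSO stock) for 16 h at 37C. CCF4-AM substrate added 2 h at room temperature; 460/530 nm emission ratio fitted upward versus DMSO.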
# [3] = Tanguay_ZF_120hpf_MORT_legacy: (Legacy) Oregon State University Tanguay Lab 120 Hour Post-fertilization zebrafish Assay for Mortality (AID 2283633)
# In short: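 Mortality endpoint from a multiplexed whole-embryo zebrafish screen. Dechorionated wild-type embryos received compound at 6 hpf and remained under static exposure at 28C until 120 hpf, with death noted as a present/absent call.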
# [4] = Tanguay_ZF_120hpf_YSE_legacy: (Legacy) Oregon State University Tanguay Lab 120 Hour Post-fertilization zebrafish Assay for Yolk Sac Edema (AID 2283634);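 as to AC50: actives raise the incidence of yolk sac edema above the DMSO baseline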
# In short: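 Readout: presence or absence of yolk sac edema at 120 hpf, fitted upward against DMSO controls. Exposure ran statically from 6 hpf in dechorionated embryos kept at 28C.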
# [5] = Tanguay_ZF_120hpf_EYE_legacy: (Legacy) Oregon State University Tanguay Lab 120 Hour Post-fertilization zebrafish Assay for Eye Malformation (AID 2283636);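 also: binary presence or absence of eye malformation scored by brightfield in 120 hpf larvae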
# In short: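 5D wild-type embryos, pronase-dechorionated at 4 hpf; static exposure 6–120 hpf, 28C, dark; DMSO 0.64% final; 5uM trimethyltin chloride positive control. Binary eye-defect scoring at 120 hpf; dead embryos not scored.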
# [6] = Tanguay_ZF_120hpf_JAW_legacy: (Legacy) Oregon State University Tanguay Lab 120 Hour Post-fertilization zebrafish Assay for Jaw Malformation (AID 2283638);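 as to AC50: active means more embryos with jaw malformation than DMSO controls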
# In short: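 Static waterborne exposure of dechorionated wild-type (Tropical 5D) zebrafish from 6 to 120 hpf at 28C, 0.64% DMSO vehicle; 5uM trimethyltin chloride served as positive control. Jaw morphology recorded as binary at 120 hpf.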
# [7] = Tanguay_ZF_120hpf_OTIC_legacy: (Legacy) Oregon State University Tanguay Lab 120 Hour Post-fertilization zebrafish Assay for Otic Vesicle Malformation (AID 2283639)
# In short: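 Wild-type zebrafish larvae, whole-embryo exposure from early stage to 120 hpf at 28C. Binary brightfield scoring of otic vesicle morphology, fitted in the positive direction against the DMSO baseline.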
# [8] = Tanguay_ZF_120hpf_PE_legacy: (Legacy) Oregon State University Tanguay Lab 120 Hour Post-fertilization zebrafish Assay for Pericardial Edema (AID 2283640)
# In short: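 Read-out is the presence or absence of pericardial edema at 120 hpf under brightfield, with gain of signal fitted against DMSO controls. Larvae (5D wild-type) were statically exposed at 28C with 0.64% final DMSO.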
# [9] = Tanguay_ZF_120hpf_SNOU_legacy: (Legacy) Oregon State University Tanguay Lab 120 Hour Post-fertilization zebrafish Assay for Snout Malformation (AID 2283637)
# In short: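 Binary brightfield scoring of snout malformation at 120 hpf. Dechorionated 5D wild-type embryos, one per well, static exposure from 6 hpf at 28C, sealed and dark; final DMSO 0.64% (vol/vol), DMSO as baseline; 5uM trimethyltin chloride positive control.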
# [10] = Tanguay_ZF_120hpf_AXIS_legacy: (Legacy) Oregon State University Tanguay Lab 120 Hour Post-fertilization zebrafish Assay for Body Axis Malformation (AID 2283635);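 as to AC50: potency for an increased fraction of larvae scored with body axis malformation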
# In short: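 Static 6–120 hpf chemical exposure of dechorionated wild-type 5D zebrafish, one per well at 28C; morphology endpoint scored binary at 120 hpf relative to DMSO control.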
structure (smiles),measurement,setting,value
Cc1ccc(C)c(C)c1,outcome,[1],inactive
same,outcome,[2],inactive
same,outcome,[3],inactive
same,outcome,[4],inactive
same,outcome,[5],inactive
same,outcome,[6],inactive
same,outcome,[7],inactive
same,outcome,[8],inactive
CCCCC(CC)COC(=O)CC(C(=O)OCC(CC)CCCC)S(=O)(=O)O (stereo not given),AC50,[1],62.1 µM (active) [middle of 4 runs]
same,AC50,[2],79.2 µM (active) [middle of 4 runs]
same,outcome,[3],inactive
same,outcome,[4],inactive
same,outcome,[5],inactive
same,outcome,[9],inactive
same,outcome,[6],inactive
same,outcome,[7],inactive
CCCc1cc(=O)[nH]c(=S)[nH]1,outcome,[1],inactive
same,outcome,[2],inactive
same,outcome,[4],inactive
same,outcome,[5],inactive
same,outcome,[9],inactive
same,outcome,[6],inactive
Nc1ccc2c(c1)C(=O)c1ccccc1C2=O,outcome,[1],inactive
same,outcome,[2],inactive
same,outcome,[3],inactive
same,outcome,[4],inactive
same,outcome,[5],inactive
same,outcome,[9],inactive
same,outcome,[6],inactive
same,outcome,[7],inactive
Clc1cc(Cl)c(Cl)cc1Cl,outcome,[1],inactive
same,outcome,[2],inactive
same,outcome,[3],inactive
same,outcome,[5],inactive
same,outcome,[6],inactive
same,outcome,[7],inactive
CCc1c(C(=O)NN2CCCCC2)nn(-c2ccc(Cl)cc2Cl)c1-c1ccc(Br)cc1,outcome,[1],inactive
same,outcome,[2],inactive
same,outcome,[3],inactive
same,outcome,[4],inactive
same,outcome,[5],inactive
same,outcome,[9],inactive
same,outcome,[6],inactive
same,outcome,[7],inactive
COc1cc(-c2nc(NC(=O)c3cc4cc(C)cc(C)c4n3CC(=O)O)sc2CCC2CCCCC2)c(OC)cc1Cl,AC50,[1],3.51 µM (active)
same,AC50,[2],3.39 µM (active)
same,outcome,[3],inactive
same,outcome,[4],inactive
same,outcome,[5],inactive
same,outcome,[9],inactive
same,outcome,[6],inactive
same,outcome,[7],inactive
same,outcome,[8],inactive
Cc1ccc(Cl)cc1,outcome,[1],inactive
same,outcome,[2],inactive
same,outcome,[3],inactive
same,outcome,[4],inactive
same,outcome,[5],inactive
same,outcome,[9],inactive
same,outcome,[6],inactive
same,outcome,[7],inactive
Nc1ccc(S(=O)(=O)c2ccc(N)cc2)cc1,outcome,[1],inactive
same,outcome,[2],inactive
same,outcome,[3],inactive
same,outcome,[5],inactive
same,outcome,[9],inactive
same,outcome,[6],inactive
same,outcome,[7],inactive
CC1(C)CC(N=C=O)CC(C)(CN=C=O)C1 (stereo not given),outcome,[1],inactive
same,outcome,[2],inactive
same,outcome,[3],inactive
same,outcome,[4],inactive
same,outcome,[9],inactive
same,outcome,[6],inactive
same,outcome,[7],inactive
same,outcome,[8],inactive
Cc1cccc(C)c1O,outcome,[1],inactive
same,outcome,[2],inactive
same,outcome,[3],inactive
same,outcome,[4],inactive
same,outcome,[5],inactive
same,outcome,[9],inactive
same,outcome,[6],inactive
same,outcome,[8],inactive
COc1ccc(S(=O)(=O)N2C(=O)[C@@](c3ccccc3OC)(N3C[C@H](O)C[C@H]3C(=O)N(C)C)c3cc(Cl)ccc32)c(OC)c1,AC50,[1],77.4 µM (active)
same,AC50,[2],86.6 µM (active)
same,outcome,[3],inactive
same,outcome,[4],inactive
same,outcome,[5],inactive
same,outcome,[9],inactive
same,outcome,[6],inactive
same,outcome,[8],inactive
CN1CCCC1=O,outcome,[1],inactive
same,outcome,[2],inactive
same,outcome,[3],inactive
same,outcome,[4],inactive
same,outcome,[5],inactive
same,outcome,[6],inactive
same,outcome,[7],inactive
same,outcome,[8],inactive
c1cc(-c2ccncc2)ccn1,outcome,[1],inactive
same,outcome,[2],inactive
same,outcome,[3],inactive
same,outcome,[4],inactive
same,outcome,[5],inactive
same,outcome,[9],inactive
same,outcome,[6],inactive
same,outcome,[7],inactive
same,outcome,[8],inactive
COCCOCCOC,outcome,[1],inactive
same,outcome,[2],inactive
same,outcome,[3],inactive
same,outcome,[4],inactive
same,outcome,[5],inactive
same,outcome,[9],inactive
CN[C@H]1CC[C@@H](c2ccc(Cl)c(Cl)c2)c2ccc(S(N)(=O)=O)cc21,AC50,[1],85.5 µM (active)
same,AC50,[2],86.1 µM (active)
same,outcome,[3],inactive
same,outcome,[4],inactive
same,outcome,[9],inactive
same,outcome,[6],inactive
same,outcome,[7],inactive
NS(=O)(=O)c1cc2c(cc1Cl)NCNS2(=O)=O,outcome,[1],inactive
same,outcome,[2],inactive
same,outcome,[3],inactive
same,outcome,[4],inactive
same,outcome,[5],inactive
same,outcome,[9],inactive
same,outcome,[6],inactive
same,outcome,[7],inactive
Cc1nc(-c2ccc3c(c2)CCN(CCC2CCC(NC(=O)/C=C/c4ccc(F)cc4)CC2)CC3)no1 (stereo not given),outcome,[1],inactive
same,outcome,[2],inactive
same,outcome,[3],inactive
same,outcome,[4],inactive
same,outcome,[5],inactive
same,outcome,[9],inactive
same,outcome,[6],inactive
same,outcome,[7],inactive
same,outcome,[8],inactive
Oc1ccc2c(c1)OC[C@@H](N1CCC(O)(c3ccc(F)cc3)CC1)[C@H]2O,outcome,[3],inactive
same,outcome,[4],inactive
same,outcome,[5],inactive
same,outcome,[9],inactive
same,outcome,[6],inactive
same,outcome,[7],inactive
Cc1cc(NC(=O)C(=O)O)cc(C)c1Oc1ccc(O)c2c1CCC2,outcome,[2],inactive
same,outcome,[3],inactive
same,AC50,[4],0.0678 µM (active)
same,AC50,[10],0.526 µM (active)
same,outcome,[5],inactive
same,AC50,[9],0.0742 µM (active)
same,AC50,[6],0.0689 µM (active)
same,outcome,[7],inactive
same,outcome,[8],inactive
CN1CCN(Cc2cc(-c3ccc4[nH]c(=O)oc4c3)co2)[C@@H](c2ccc(F)cc2)C1,outcome,[3],inactive
same,outcome,[4],inactive
same,outcome,[10],inactive
same,outcome,[5],inactive
same,AC50,[9],25.6 µM (active)
same,AC50,[6],25.7 µM (active)
same,outcome,[7],inactive
same,outcome,[8],inactive
Cc1cccc([N+](=O)[O-])c1C,outcome,[1],inactive
same,outcome,[3],inactive
same,outcome,[4],inactive
same,outcome,[10],inactive
same,outcome,[5],inactive
same,outcome,[9],inactive
same,outcome,[6],inactive
same,outcome,[7],inactive

# From PubChem BioAssay (EPA / NIEHS)
